Results: PubChem BioAssay (EPA / NIEHS)
Results filed as inconclusive are left out. Active and inactive are the calls of the source. How the source made its calls, unless noted: active means hit-call score of the fitted dose curve at least 0.9, where 1 is the maximum; inconclusive means response in the unintended direction; inactive means score below 0.9.

Key:
[1] = TOX21_p53_BLA_p2_viability: Viability Assessment in the Tox21 HCT-116 p53 Agonism Beta-lactamase Assay, Phase 2 (AID 2283591);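 further: actives lower the ATP signal meaning cytotoxicity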
Outline: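 HCT116 p53-bla cells, 4000/well, dosed after 5 h plating (217-fold dilution of DMSO stocks) and incubated 16 h at 37C. Viability taken as cellular ATP by CellTiter-Glo luminescence after 30 min RT; signal loss marks cytotoxicity.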

[2] = target: Cellular tumor antigen p53 (Homo sapiens) (UniProt P04637); assay: TOX21_p53_BLA_p2_ratio: Tox21 HCT-116 p53 Agonism Beta-lactamase Assay, Ratio, Phase 2 (AID 2283592)
Outline: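 Ratio endpoint: beta-lactamase cleavage of CCF4-AM, blue (460 nm) over green (530 nm). HCT116 reporter line; 16 h treatment, 37C; substrate 2 h RT.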

[3] = TOX21_p53_BLA_p3_viability: Viability Assessment in the Tox21 HCT-116 p53 Agonism Beta-lactamase Assay, Phase 3 (AID 2283593);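 further: cells exposed to compound for 16 h before reading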
Outline: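 HCT116 cells, 4000/well, dosed 5 h after plating by pin transfer (217-fold dilution from DMSO stock) and incubated 16 h at 37C, 5% CO2. Viability read as ATP luminescence with CellTiter-Glo after 30 min at room temperature.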

[4] = target: Cellular tumor antigen p53 (Homo sapiens) (UniProt P04637); assay: TOX21_p53_BLA_p3_ratio: Tox21 HCT-116 p53 Agonism Beta-lactamase Assay, Ratio, Phase 3 (AID 2283596)
Outline: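 Cells were seeded at 4000/well, rested 5 h at 37C, then dosed with DMSO compound solutions (217-fold dilution) for 16 h. CCF4-AM substrate was loaded for 2 h at room temperature, and the 460/530 nm emission ratio was fitted for gain of signal versus DMSO.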

[5] = TOX21_p53_BLA_p4_viability: Viability Assessment in the Tox21 HCT-116 p53 Agonism Beta-lactamase Assay, Phase 4 (AID 2283597);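 further: hits lower the luminescence signal meaning cytotoxicity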
Outline: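 Cytotoxicity was inferred from loss of CellTiter-Glo luminescence. HCT116 cells had been dosed with compounds after 5 h plating, incubated 16 h at 37C and 5% CO2, and exposed to the CCF4-AM substrate for 2 h.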

[6] = TOX21_p53_BLA_p5_viability: Viability Assessment in the Tox21 HCT-116 p53 Agonism Beta-lactamase Assay, Phase 5 (AID 2283600)
Outline: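 Luciferase-coupled ATP quantitation of cells treated for 16 h (37C, 5% CO2) with test chemicals delivered in DMSO via a 217-fold dilution; 4000 cells/well; reagent incubated 30 min at room temperature before luminescence reading.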

[7] = target: Cellular tumor antigen p53 (Homo sapiens) (UniProt P04637); assay: TOX21_p53_BLA_p4_ratio: Tox21 HCT-116 p53 Agonism Beta-lactamase Assay, Ratio, Phase 4 (AID 2283601)
Outline: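 HCT-116 p53 beta-lactamase reporter cells (4000/well) preincubated 5 h, then compound (217-fold dilution of DMSO stock) for 16 h at 37C. CCF4-AM substrate added 2 h at room temperature; 460/530 nm emission ratio fitted upward versus DMSO.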

PGR (gene 5241) = PGR (gene 5241) (UniProt P06401); assay: TOX21_PR_BLA_Followup_Antagonist_ratio: Tox21 HEK293 Progesterone Receptor (PR) Antagonism Beta-lactamase Follow-Up Assay, Ratio (AID 2283934);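 further: PR-UAS-bla HEK293T cells stimulated with 1 nM R5020 agonist for 16 hr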
Outline: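 Readout is the blue/green (ch2/ch1) substrate cleavage ratio after 2 hours at room temperature, following 16 hr co-treatment of PR-bla HEK293T cells with compound and 1nM promegestone. Multiplexed CellTiter-Glo viability flags cytotoxicity; DMSO baseline.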

[8] = TOX21_PR_BLA_Followup_Agonist_viability: Viability Assessment in the Tox21 HEK293 Progesterone Receptor (PR) Agonism Beta-lactamase Follow-Up Assay (AID 2283935);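 further: signal loss means lower viability so actives are cytotoxic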
Outline: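 Run multiplexed with the beta-lactamase FRET read, this endpoint measures ATP by CellTiter-Glo luminescence (30 min, room temperature). PR-UAS-bla HEK293T cells received compound 6 hr after plating and were then incubated 16 hr at 37C in 2% stripped serum.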

[9] = TOX21_PR_BLA_Followup_Antagonist_viability: Viability Assessment in the Tox21 HEK293 Progesterone Receptor (PR) Antagonism Beta-lactamase Follow-Up Assay (AID 2283936);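 further: cells exposed to compound with R5020 agonist for 16 h; hits lower the luminescence signal meaning cytotoxicity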
Outline: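 PR-UAS-bla HEK293T cells in medium with 2% charcoal-stripped FBS were treated with compounds plus R5020 for 16 hr at 37C. After the beta-lactamase read, CellTiter-Glo was added to the same wells and luminescence read after 30 min at room temperature.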

[10] = TOX21_PR_LUC_Followup_Agonist_viability: Viability Assessment in the Tox21 HEK293 Progesterone Receptor (PR) Agonism Luciferase Follow-Up Assay (AID 2283941);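 further: loss of signal means cytotoxicity so actives lower viability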
Outline: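 Cytotoxicity counter-readout in the PR-A luciferase reporter line HEK293, with 16 h compound exposure at 37C after cells were cultured in charcoal-stripped serum. Cellular ATP quantified by CellTiter-Glo luminescence.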

[11] = target: Cellular tumor antigen p53 (Homo sapiens) (UniProt P04637); assay: TOX21_p53_BLA_p5_ratio: Tox21 HCT-116 p53 Agonism Beta-lactamase Assay, Ratio, Phase 5 (AID 2283599)
Outline: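 HCT-116 p53-bla cells (4000/well) plated 5 h, dosed with compound (217-fold DMSO dilution) for 16 h at 37 C; CCF4-AM substrate 2 h at room temperature. Activity is the 460/530 nm emission ratio (405 nm excitation), fitted in gain-of-signal direction versus DMSO.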

[12] = target: Thyroid hormone receptor alpha (Rattus norvegicus) + Thyroid hormone receptor beta (Rattus norvegicus) (UniProt P18113+P63059); assay: TOX21_TR_LUC_GH3_Agonist_Followup: Tox21 GH3 Thyroid Hormone Receptor Agonism Luciferase Follow-Up Assay (AID 2283939)
Outline: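 Agonist-mode confirmatory run: 15 concentrations (5 nM to 92 uM final) on GH3 rat pituitary cells, 24 h at 37C/5% CO2, T3 as positive control. Luminescence read with ONE-Glo after 30 min.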

THRA (gene 7067) = THRA (gene 7067) (UniProt P10827); assay: TOX21_TRA_COA_Agonist_Followup_ratio: Tox21 Thyroid Hormone Receptor alpha Agonism through Coactivator Recruitment Follow-Up Assay, Ratio (AID 2283948; active means hit-call score of the fitted dose curve at least 0.9, where 1 is the maximum; inactive means score below 0.9)
Outline: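 Read-out is the 520/495 nm emission ratio (ex 340 nm), scaled between DMSO-only wells as 0% and T3 wells as 100%. It reflects fluorescein-SRC-2 peptide recruitment to GST-TRα LBD detected via terbium anti-GST antibody.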

THRB (gene 7068) [13] = target: THRB (gene 7068) (UniProt P10828); assay: TOX21_TRB_BLA_Agonist_Followup_ratio: Tox21 Thyroid Hormone Receptor beta Agonism Beta-lactamase (BLA) Follow-Up Assay, Ratio (AID 2283954)
Outline: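 Agonist mode: compounds (11-point, triplicate) incubated 18 h with HEK293T cells carrying GAL4-DBD/human TRβ-LBD and UAS-β-lactamase. Blue/green (460/530 nm) FRET ratio read after 2 h CCF4-AM loading; CellTiter-Glo viability run in the same plates.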

THRB (gene 7068) [14] = target: THRB (gene 7068) (UniProt P10828); assay: TOX21_TRB_COA_Agonist_Followup_ratio: Tox21 Thyroid Hormone Receptor beta Agonism through Coactivator Recruitment Follow-Up Assay, Ratio (AID 2283963; active means hit-call score of the fitted dose curve at least 0.9, where 1 is the maximum; inactive means score below 0.9)
Outline: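 First, the GST-fused TRβ ligand-binding domain (5.0 nM) was incubated with test compound in 0.10% BSA. Next, fluorescein-tagged SRC-2 peptide (200 nM) and terbium anti-GST antibody (2 nM) were added. Finally, TR-FRET emission ratios were normalized against DMSO and T3 controls.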

[15] = target: Retinoic acid receptor RXR-alpha (Homo sapiens) (UniProt P19793); assay: TOX21_TR_RXR_BLA_Agonist_Followup_ratio: Tox21 Thyroid Hormone Receptor beta Retinoid X Receptor alpha (RXRa) Agonism Beta-lactamase (BLA) Follow-Up Assay, Ratio (AID 2283968)
Outline: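 Agonist mode: compounds given to RXRa-bla HEK293T cells at 11 concentrations, triplicate, 16 h at 37C/5% CO2. Readout is the 460:530 nm blue/green ratio after 2 h substrate loading at room temperature; DMSO baseline, 9-cis retinoic acid control.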

[16] = TOX21_TR_RXR_BLA_Agonist_Followup_viability: Viability Assessment in the Tox21 Thyroid Hormone Receptor beta Retinoid X Receptor alpha (RXRa) Agonism Beta-lactamase (BLA) Follow-Up Assay (AID 2283970)
Outline: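 CellTiter-Glo ATP luciferase read-out of cell viability, multiplexed with the beta-lactamase reporter run. RXRa-bla HEK293T cells in charcoal-stripped serum medium were exposed 16 h at 37C; data fitted both directions relative to DMSO.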

[17] = CCTE_Harrill_HTTr_Viability_MCF7: CCTE's 6-hour Cell Viability Assessment for the High-Throughput Transcriptomics (HTTr) Platform, in MCF-7 cells cultured in DMEM + 10% fetal bovine serum, Harrill Lab (AID 2284010; active means hit-call score of the fitted dose curve at least 0.9, where 1 is the maximum; inactive means score below 0.9)
Outline: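 Propidium iodide exclusion, imaged by high-content analysis, gauged viability after a six-hour exposure across eight concentrations. Cells were MCF-7 grown in DMEM with 10% fetal bovine serum; fits run in both directions against DMSO.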

[18] = CCTE_Harrill_HTTr_Apoptosis_MCF7: CCTE's 6-hour Apoptosis Assessment for the High-Throughput Transcriptomics (HTTr) Platform, in MCF-7 cells cultured in DMEM + 10% fetal bovine serum, Harrill Lab (AID 2284011; active means hit-call score of the fitted dose curve at least 0.9, where 1 is the maximum; inactive means score below 0.9)
Outline: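 MCF-7 cells in DMEM + 10% fetal bovine serum were exposed to chemicals for 6 hours over an eight-point dilution series. Caspase-3/7 activation was imaged by high content imaging with CellEvent Caspase 3/7 Green; bidirectional fitting used DMSO as baseline.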

[19] = CCTE_Harrill_HTTr_CellCount_MCF7: CCTE's Cell Proliferation Assessment for the High-Throughput Transcriptomics (HTTr) Platform, Harrill Lab (AID 2284012);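 further: cells exposed to compound for six hours; intended direction is loss of nuclei count meaning fewer cells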
Outline: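 Cell count from high-content imaging of Hoechst-labeled nuclei serves as viability/growth readout. Chemicals were applied to MCF-7 cells in eight concentrations for six hours, with fitting in both directions relative to DMSO.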

Measured: AC50

Chain of Cellular tumor antigen p53 (Homo sapiens) (P04637 whole entry, looked up): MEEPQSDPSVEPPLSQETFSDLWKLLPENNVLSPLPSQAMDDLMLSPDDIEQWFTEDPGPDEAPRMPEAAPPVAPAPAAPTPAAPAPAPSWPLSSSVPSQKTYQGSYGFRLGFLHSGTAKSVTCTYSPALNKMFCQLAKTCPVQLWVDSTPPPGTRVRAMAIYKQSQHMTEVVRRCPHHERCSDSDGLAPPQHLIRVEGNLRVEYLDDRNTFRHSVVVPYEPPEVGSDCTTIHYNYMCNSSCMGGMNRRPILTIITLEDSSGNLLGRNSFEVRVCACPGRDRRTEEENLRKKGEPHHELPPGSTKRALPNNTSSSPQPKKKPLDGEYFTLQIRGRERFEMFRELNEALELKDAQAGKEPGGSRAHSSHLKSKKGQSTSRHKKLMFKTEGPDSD
Chain of THRB (gene 7068) (P10828 whole entry, looked up, the tested form may be a part): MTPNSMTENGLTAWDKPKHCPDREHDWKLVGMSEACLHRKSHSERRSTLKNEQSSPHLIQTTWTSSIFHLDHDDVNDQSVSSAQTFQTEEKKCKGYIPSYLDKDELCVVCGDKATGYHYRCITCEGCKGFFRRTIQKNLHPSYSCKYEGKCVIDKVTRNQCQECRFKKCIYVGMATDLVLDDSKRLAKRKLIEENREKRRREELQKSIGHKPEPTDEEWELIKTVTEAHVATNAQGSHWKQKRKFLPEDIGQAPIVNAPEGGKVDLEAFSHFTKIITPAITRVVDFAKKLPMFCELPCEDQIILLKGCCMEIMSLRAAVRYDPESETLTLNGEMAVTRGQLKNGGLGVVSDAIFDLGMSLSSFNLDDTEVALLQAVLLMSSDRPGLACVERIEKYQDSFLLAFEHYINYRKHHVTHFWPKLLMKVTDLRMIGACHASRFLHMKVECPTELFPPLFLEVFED
Chain of Thyroid hormone receptor alpha (Rattus norvegicus) + Thyroid hormone receptor beta (Rattus norvegicus) (P63059 whole entry, looked up): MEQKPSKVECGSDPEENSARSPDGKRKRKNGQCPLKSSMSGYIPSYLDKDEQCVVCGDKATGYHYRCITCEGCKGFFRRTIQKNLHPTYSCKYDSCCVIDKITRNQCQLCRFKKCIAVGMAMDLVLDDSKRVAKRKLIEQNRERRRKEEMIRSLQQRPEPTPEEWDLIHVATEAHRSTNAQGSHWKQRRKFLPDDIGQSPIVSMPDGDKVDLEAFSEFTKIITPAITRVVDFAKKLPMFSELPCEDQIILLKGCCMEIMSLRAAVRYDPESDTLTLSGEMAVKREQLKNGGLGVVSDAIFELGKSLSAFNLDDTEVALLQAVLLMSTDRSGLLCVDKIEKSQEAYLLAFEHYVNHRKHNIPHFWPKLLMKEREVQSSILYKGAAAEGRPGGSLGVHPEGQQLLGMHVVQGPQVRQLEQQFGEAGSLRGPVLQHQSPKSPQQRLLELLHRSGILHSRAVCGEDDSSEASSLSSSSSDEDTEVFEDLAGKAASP
Chain of Thyroid hormone receptor alpha (Rattus norvegicus) + Thyroid hormone receptor beta (Rattus norvegicus) (P18113 whole entry, looked up): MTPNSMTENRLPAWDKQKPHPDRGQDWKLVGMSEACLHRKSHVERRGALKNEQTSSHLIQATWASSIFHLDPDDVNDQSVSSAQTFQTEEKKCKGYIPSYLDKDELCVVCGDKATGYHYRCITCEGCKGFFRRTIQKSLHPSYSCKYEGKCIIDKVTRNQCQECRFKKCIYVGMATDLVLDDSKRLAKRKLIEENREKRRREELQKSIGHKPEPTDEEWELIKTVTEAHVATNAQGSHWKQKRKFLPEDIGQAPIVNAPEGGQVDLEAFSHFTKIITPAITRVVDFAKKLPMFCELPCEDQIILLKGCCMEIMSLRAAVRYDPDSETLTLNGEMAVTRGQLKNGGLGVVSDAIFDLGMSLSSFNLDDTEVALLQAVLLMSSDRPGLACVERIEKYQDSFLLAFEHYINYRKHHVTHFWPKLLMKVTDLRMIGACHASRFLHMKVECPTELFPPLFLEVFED
Chain of Retinoic acid receptor RXR-alpha (Homo sapiens) (P19793 whole entry, looked up): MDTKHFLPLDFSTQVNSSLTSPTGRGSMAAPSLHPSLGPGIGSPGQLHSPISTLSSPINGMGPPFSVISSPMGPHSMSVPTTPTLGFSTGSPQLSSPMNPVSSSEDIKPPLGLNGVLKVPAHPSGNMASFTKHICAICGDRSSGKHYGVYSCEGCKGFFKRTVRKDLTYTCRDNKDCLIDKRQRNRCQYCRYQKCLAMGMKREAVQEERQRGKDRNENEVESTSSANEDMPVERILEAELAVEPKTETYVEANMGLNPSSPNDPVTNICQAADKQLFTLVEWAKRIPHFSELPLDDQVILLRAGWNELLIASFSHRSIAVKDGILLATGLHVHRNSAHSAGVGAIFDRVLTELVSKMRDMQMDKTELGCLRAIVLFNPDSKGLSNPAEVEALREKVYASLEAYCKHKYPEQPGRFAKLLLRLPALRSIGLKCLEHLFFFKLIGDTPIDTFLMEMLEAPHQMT
Chain of PGR (gene 5241) (P06401 whole entry, looked up): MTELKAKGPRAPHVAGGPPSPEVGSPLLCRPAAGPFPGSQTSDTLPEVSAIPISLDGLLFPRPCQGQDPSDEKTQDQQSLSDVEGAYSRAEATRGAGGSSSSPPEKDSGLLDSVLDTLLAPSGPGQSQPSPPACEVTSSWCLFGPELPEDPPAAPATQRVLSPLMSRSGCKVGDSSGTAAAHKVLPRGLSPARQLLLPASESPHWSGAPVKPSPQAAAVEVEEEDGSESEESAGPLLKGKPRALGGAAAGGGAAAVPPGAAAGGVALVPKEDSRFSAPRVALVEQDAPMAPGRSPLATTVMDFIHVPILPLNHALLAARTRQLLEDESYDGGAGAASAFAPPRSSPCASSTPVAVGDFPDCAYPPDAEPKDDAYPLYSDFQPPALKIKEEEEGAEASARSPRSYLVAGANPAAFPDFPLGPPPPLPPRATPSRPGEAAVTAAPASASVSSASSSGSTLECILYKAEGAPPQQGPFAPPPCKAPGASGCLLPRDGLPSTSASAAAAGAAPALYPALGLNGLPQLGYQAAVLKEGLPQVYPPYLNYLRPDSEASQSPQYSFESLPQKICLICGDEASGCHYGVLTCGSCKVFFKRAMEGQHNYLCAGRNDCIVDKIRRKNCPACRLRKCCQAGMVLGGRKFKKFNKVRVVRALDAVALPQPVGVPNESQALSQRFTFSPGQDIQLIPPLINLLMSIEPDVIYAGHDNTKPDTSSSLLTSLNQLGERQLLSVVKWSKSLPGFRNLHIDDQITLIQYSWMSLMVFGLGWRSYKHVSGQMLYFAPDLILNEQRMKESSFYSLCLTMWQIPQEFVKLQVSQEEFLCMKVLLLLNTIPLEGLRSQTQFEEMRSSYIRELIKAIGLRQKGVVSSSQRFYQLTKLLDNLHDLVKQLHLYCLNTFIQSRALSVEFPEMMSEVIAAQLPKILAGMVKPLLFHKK
Chain of THRA (gene 7067) (P10827 whole entry, looked up, the tested form may be a part): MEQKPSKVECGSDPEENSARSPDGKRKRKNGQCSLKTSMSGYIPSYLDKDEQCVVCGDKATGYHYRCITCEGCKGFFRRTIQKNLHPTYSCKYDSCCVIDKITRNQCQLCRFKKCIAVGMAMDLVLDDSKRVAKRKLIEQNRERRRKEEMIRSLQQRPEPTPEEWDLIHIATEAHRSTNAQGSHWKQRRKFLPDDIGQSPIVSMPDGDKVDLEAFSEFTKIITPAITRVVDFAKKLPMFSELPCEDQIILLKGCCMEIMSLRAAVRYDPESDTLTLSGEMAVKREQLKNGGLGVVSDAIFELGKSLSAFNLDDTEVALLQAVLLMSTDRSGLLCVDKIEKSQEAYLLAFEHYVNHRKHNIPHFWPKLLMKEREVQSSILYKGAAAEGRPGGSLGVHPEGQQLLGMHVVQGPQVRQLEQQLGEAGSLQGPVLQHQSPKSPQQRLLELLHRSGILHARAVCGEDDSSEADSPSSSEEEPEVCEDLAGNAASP

CCCCCCCCC(CCCCCC)C(=O)O (stereo not drawn)
active: [3] 65.9 µM
inactive: [1] | [2] | [4] | [5] | [6] | [7]

C[C@]12CCC(=O)C=C1CC[C@@H]1[C@@H]2CC[C@@]2(C)[C@H]1CC[C@]2(O)C(=O)CO
inactive: [1] | [2] | [3] | [4] | [5] | [6] | [7] | PGR (gene 5241) | [8] | [9] | [10]

CCN(CC)c1ccc2c(-c3ccc(S(=O)(=O)O)cc3S(=O)(=O)[O-])c3ccc(=[N+](CC)CC)cc-3oc2c1
inactive: [1] | [2] | [3] | [4] | [5] | [6] | [7]

OCCCNc1ccccc1
inactive: [1] | [2] | [3] | [4] | [5] | [6] | [7]

O=C(O)CCCCCCCCCCCBr
inactive: [1] | [2] | [3] | [4] | [5] | [6] | [7]

O=C[C@H](O)[C@@H](O)[C@@H](O)[C@H](O)CO
inactive: [1] | [2] | [3] | [4] | [5] | [6] | [7]

CN(C)CCOCCN(C)CCO
inactive: [1] | [2] | [3] | [4] | [11]

CSCC[C@H](NC(=O)[C@H](Cc1ccc(OS(=O)(=O)O)cc1)NC(=O)[C@@H](N)CC(=O)O)C(=O)NCC(=O)N[C@@H](Cc1c[nH]c2ccccc12)C(=O)N[C@@H](CCSC)C(=O)N[C@@H](CC(=O)O)C(=O)N[C@@H](Cc1ccccc1)C(N)=O
not listed: PGR (gene 5241) | [8] | [9] | [10] | [11] | [17] | [18] | [19]
inactive: all other assays above

CC(C(=O)O)c1ccc(-c2ccccc2)c(F)c1 (stereo not drawn)
inactive: [1] | [2] | [3] | [4] | [5] | [6] | [7] | [17] | [18] | [19]

O=C(c1ccccc1O)c1ccccc1O
inactive: [1] | [2] | [3] | [4] | [5] | [7]

C[N+]1(C)[C@@H]2CC(OC(=O)C(O)(c3cccs3)c3cccs3)C[C@H]1[C@@H]1O[C@@H]12 (stereo partly drawn)
inactive: [1] | [2] | [3] | [4] | [5] | [7]

CCN(CC)CCOC(=O)c1cccnc1
inactive: [1] | [2] | [3] | [4] | [11] | [6]

CCCCN(CCCC)CC(O)c1cc(Cl)cc2c1-c1ccc(Cl)cc1/C2=C/c1ccc(Cl)cc1 (stereo not drawn)
inactive: [1] | [2] | [3] | [4] | [5] | [7]
